# Experimental data from paper PMC7862700, “An all-to-all approach to the identification of sequence-specific readers for epigenetic DNA modifications on cytosine”.
# Experiments:
# Assay in all cases: DAPPL (digital affinity profiling via proximity ligation, sequencing); 10 mM Tris-HCl pH 7.5, 50 mM NaCl, 1 mM DTT, 4% glycerol, room temperature, 30 min; GST-TFs on glutathione beads, 16-mer random dsDNA library, 0.1% formaldehyde crosslink after washing; high values mean tight binding
# Conditions in all cases: protein: recombinant; tags: N-terminal GST; dsDNA, one strand shown
# FLI1 = molecular target: T1, FLI1 (Homo sapiens, UniProt Q01543 1-452)
# T1 sequence: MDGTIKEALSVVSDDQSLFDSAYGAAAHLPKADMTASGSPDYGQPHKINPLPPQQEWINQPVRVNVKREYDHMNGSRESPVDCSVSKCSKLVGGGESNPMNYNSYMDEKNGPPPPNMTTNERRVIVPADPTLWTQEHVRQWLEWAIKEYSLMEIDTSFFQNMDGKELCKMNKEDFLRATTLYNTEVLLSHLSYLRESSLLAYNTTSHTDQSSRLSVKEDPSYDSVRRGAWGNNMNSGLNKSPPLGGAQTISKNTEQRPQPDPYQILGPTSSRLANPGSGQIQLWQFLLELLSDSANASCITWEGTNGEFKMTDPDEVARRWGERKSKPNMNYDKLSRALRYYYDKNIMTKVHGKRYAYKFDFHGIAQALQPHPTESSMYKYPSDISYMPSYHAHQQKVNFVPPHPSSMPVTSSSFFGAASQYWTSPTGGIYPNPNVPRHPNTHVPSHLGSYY
# Procedure, shortened: (§1)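 Binding signal is each hexamer's read frequency for a factor divided by its frequency in the tag-only sample. The factors were GST-fused human transcription factors from yeast, captured on glutathione beads, DNA-barcoded and pooled with that sample. Pools were incubated with 200 nmole of a random double-stranded 16-mer DNA library in Tris/NaCl/DTT/glycerol buffer at room temperature for 30 min, then washed, crosslinked with 0.1% formaldehyde, proximity-ligated with BsaI/T4 ligase (1 h, 37 °C), PCR-amplified and sequenced on an Illumina NextSeq500.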
# ELK1 = molecular target: T2, ELK1 (Homo sapiens, UniProt P19419 1-428)
# T2 sequence: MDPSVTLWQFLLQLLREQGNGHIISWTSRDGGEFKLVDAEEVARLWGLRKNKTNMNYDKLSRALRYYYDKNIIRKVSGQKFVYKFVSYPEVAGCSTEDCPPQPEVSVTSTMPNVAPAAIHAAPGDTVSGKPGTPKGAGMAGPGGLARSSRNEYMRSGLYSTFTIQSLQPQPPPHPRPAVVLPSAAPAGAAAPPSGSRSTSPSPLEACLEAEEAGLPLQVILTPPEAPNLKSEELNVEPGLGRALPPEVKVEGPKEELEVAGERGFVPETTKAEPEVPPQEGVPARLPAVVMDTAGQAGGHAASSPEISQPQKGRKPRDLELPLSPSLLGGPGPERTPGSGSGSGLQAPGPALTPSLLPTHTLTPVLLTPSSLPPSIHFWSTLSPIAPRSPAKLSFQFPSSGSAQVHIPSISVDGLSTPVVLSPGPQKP
# Procedure, shortened: as §1
# GABPA = molecular target: T3, GABPA (Homo sapiens, UniProt Q06546 1-454)
# T3 sequence: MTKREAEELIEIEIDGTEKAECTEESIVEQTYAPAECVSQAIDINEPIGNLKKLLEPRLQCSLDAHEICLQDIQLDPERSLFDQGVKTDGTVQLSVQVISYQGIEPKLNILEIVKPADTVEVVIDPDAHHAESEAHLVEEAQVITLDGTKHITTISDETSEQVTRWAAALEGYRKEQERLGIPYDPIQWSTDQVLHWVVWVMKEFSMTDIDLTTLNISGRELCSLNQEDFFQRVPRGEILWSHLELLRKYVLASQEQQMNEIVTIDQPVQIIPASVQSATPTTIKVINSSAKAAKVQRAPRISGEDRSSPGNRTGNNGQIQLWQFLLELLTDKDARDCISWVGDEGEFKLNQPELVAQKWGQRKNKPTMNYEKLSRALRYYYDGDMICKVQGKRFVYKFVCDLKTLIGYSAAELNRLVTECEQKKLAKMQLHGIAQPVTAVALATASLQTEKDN
# Procedure, shortened: as §1
# ERG = molecular target: T4, ERG (Homo sapiens, UniProt P11308 1-479)
# T4 sequence: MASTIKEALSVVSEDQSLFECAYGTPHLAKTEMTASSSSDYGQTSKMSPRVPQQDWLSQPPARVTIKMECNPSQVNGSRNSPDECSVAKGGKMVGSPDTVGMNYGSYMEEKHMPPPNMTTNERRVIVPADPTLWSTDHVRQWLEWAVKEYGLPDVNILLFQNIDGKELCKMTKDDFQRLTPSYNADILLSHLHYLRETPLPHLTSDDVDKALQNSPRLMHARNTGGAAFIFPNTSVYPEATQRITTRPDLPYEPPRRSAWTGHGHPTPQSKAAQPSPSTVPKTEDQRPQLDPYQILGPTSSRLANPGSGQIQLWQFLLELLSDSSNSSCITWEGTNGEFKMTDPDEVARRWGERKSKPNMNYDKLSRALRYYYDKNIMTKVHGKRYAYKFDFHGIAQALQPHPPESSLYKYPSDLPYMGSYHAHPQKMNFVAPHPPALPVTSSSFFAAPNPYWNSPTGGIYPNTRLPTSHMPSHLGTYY
# Procedure, shortened: as §1
# ELF1 = ELF1 (Homo sapiens, UniProt P32519 1-619)
# Procedure, shortened: as §1
# EHF = molecular target: T5, EHF (Homo sapiens, UniProt Q9NZC4 1-300)
# T5 sequence: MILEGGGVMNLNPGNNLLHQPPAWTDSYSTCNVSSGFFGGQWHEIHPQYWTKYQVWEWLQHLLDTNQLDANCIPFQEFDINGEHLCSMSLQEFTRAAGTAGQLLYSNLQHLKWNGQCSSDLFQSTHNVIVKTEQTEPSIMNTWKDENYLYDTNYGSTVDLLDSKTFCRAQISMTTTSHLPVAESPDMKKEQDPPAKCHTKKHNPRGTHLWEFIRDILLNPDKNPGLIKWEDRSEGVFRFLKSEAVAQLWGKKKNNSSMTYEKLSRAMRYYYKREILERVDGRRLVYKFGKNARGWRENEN
# Procedure, shortened: as §1
# SPI1 = SPI1 (Homo sapiens, UniProt P17947 1-270)
# Procedure, shortened: as §1
# SPIB = SPIB (Homo sapiens, UniProt Q01892 1-262)
# Procedure, shortened: as §1
# FEV = molecular target: T6, FEV (Homo sapiens, UniProt Q99581 1-238)
# T6 sequence: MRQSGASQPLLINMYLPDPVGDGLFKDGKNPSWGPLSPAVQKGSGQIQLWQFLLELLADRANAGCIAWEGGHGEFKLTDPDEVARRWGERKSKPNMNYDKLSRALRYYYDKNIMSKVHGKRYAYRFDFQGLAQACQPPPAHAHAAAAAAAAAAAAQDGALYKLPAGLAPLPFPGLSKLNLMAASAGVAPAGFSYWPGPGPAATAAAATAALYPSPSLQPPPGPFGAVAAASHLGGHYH
# Procedure, shortened: as §1
# ETV5 = ETV5 (Homo sapiens, UniProt P41161 1-510)
# Procedure, shortened: as §1
# ELF4 = ELF4 (Homo sapiens, UniProt Q99607 1-663)
# Procedure, shortened: as §1
# ELF3 = molecular target: T7, ELF3 (Homo sapiens, UniProt P78545 1-371)
# T7 sequence: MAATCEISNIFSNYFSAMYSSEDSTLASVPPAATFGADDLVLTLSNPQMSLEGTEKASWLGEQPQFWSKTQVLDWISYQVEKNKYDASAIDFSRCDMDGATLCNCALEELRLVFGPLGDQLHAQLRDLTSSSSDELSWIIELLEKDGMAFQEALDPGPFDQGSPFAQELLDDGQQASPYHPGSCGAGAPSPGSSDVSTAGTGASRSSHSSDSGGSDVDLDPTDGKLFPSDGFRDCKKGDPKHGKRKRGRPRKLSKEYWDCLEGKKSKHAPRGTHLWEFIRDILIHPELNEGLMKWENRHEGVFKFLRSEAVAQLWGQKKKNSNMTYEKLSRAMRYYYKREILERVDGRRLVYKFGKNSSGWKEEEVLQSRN
# Procedure, shortened: as §1
# ETV1 = ETV1 (Homo sapiens, UniProt P50549 1-477)
# Procedure, shortened: as §1
# ERF = molecular target: T8, ERF (Homo sapiens, UniProt P50548 1-548)
# T8 sequence: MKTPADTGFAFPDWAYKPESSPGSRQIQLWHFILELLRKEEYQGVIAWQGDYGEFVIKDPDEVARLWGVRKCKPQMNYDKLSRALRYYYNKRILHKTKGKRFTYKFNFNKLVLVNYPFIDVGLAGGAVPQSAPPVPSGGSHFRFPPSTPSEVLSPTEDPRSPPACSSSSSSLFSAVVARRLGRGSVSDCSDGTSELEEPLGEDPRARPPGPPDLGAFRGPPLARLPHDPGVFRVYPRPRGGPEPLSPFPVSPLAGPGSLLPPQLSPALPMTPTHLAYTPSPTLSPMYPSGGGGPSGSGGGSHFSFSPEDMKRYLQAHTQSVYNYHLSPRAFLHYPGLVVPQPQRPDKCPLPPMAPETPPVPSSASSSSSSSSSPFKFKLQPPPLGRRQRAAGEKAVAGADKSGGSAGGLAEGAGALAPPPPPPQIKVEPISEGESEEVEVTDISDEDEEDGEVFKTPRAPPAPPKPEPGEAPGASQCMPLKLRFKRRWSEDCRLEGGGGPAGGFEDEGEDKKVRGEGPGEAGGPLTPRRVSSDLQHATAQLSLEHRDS
# Procedure, shortened: as §1
# ETV3L = molecular target: T9, ETV3L (Homo sapiens, UniProt Q6ZN32 1-361)
# T9 sequence: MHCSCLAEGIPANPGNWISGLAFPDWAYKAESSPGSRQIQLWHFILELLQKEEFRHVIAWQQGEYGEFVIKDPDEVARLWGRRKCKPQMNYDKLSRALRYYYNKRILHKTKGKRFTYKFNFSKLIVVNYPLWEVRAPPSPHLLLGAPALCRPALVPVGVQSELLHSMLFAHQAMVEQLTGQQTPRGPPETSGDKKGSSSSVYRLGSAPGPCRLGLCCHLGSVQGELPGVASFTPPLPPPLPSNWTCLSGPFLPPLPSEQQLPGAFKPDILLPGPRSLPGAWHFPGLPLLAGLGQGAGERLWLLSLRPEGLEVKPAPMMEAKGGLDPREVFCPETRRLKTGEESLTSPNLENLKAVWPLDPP
# Procedure, shortened: as §1
# ETS2 = molecular target: T10, ETS2 (Homo sapiens, UniProt P15036 1-469)
# T10 sequence: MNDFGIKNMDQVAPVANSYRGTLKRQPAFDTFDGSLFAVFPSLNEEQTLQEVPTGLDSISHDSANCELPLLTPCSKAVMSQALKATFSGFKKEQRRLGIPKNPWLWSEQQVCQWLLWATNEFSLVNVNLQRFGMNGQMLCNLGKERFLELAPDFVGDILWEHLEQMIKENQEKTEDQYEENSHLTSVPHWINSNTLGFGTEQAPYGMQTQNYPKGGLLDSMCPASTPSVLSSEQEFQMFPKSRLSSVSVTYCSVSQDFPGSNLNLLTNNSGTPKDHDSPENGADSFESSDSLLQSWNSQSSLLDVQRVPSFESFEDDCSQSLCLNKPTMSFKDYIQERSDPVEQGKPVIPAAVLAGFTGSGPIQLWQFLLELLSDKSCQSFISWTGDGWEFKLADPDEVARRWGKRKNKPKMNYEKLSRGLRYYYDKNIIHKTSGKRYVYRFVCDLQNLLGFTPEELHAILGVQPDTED
# Procedure, shortened: as §1
# ETV3 = molecular target: T11, ETV3 (Homo sapiens, UniProt P41162-2 1-143)
# T11 sequence: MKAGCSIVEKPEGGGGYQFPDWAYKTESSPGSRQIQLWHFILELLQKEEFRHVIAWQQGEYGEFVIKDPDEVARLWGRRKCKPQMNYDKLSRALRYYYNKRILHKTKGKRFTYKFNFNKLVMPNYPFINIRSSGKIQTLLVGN
# Procedure, shortened: as §1
# ETV6 = ETV6 (Homo sapiens, UniProt P41212 1-452)
# Procedure, shortened: as §1
# ETV5, sequence (P41161 whole entry): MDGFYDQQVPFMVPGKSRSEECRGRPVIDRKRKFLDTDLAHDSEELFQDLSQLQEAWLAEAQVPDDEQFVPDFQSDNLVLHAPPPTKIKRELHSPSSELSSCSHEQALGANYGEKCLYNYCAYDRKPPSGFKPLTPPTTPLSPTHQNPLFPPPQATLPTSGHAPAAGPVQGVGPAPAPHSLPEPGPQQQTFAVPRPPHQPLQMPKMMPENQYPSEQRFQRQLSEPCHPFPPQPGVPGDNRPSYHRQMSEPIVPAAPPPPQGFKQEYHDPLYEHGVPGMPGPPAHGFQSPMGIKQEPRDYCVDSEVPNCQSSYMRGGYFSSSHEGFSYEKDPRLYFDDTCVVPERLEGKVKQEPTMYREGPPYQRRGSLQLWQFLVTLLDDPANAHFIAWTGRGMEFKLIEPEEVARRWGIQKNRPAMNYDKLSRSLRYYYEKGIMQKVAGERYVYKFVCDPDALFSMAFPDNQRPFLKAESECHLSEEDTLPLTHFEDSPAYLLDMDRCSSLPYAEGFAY
# ETV1, sequence (P50549 whole entry): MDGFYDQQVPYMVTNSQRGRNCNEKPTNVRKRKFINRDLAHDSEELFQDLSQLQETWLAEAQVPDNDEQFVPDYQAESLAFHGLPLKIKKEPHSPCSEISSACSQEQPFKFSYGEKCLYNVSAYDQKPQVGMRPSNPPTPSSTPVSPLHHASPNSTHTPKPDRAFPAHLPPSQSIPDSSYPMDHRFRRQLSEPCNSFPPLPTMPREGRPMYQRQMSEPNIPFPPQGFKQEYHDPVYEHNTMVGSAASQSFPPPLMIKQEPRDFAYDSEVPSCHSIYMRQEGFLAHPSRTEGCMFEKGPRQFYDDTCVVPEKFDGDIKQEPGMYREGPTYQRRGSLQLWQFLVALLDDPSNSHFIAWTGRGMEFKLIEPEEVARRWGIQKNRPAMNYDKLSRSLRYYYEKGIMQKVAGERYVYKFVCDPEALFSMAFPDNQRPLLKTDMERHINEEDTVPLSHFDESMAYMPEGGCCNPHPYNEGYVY
# ELF4, sequence (Q99607 whole entry): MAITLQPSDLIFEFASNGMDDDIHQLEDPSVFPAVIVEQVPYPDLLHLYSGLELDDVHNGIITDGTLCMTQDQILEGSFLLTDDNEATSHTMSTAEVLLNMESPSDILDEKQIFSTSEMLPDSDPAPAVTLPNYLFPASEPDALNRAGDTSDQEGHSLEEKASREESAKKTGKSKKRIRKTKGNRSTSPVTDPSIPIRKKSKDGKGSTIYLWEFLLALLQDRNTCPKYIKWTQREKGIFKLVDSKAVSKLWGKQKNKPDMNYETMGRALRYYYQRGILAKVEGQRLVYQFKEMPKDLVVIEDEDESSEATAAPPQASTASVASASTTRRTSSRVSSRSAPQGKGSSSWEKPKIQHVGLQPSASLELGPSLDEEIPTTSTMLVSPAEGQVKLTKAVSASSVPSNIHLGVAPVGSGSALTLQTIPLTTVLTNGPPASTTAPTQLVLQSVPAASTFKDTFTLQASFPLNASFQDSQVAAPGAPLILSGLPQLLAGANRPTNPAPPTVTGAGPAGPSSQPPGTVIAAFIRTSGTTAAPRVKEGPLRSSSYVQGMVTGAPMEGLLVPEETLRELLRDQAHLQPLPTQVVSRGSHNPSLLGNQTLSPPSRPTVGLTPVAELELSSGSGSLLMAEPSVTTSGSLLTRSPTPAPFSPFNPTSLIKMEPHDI
# ELF1, sequence (P32519 whole entry): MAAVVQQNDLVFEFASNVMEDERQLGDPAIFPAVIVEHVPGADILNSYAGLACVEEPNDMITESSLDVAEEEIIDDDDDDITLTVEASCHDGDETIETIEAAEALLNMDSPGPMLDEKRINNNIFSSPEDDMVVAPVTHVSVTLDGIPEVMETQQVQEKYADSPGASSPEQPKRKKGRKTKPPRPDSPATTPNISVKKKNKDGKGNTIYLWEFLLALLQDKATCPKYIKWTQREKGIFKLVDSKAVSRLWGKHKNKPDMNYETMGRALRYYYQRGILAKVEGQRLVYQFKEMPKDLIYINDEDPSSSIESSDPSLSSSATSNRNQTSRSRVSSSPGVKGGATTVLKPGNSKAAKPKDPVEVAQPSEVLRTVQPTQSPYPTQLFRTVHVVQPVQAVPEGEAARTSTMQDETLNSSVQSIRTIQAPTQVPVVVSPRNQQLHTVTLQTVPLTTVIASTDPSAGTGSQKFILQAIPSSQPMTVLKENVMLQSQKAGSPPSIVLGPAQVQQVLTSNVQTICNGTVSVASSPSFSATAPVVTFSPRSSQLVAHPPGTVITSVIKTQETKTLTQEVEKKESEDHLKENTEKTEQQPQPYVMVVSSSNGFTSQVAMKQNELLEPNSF
# ETV6, sequence (P41212 whole entry): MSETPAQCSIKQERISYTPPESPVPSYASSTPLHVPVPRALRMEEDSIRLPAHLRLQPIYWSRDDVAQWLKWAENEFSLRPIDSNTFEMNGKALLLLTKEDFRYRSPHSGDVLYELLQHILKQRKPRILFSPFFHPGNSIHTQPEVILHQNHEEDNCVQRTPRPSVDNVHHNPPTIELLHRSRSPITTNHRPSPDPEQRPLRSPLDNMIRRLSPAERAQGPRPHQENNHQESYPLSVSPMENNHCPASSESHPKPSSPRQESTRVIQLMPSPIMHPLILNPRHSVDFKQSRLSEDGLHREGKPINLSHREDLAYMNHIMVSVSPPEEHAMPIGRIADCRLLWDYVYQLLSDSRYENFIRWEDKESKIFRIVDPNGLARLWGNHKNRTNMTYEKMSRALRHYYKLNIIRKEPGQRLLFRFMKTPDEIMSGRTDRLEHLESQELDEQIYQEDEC
# SPIB, sequence (Q01892 whole entry): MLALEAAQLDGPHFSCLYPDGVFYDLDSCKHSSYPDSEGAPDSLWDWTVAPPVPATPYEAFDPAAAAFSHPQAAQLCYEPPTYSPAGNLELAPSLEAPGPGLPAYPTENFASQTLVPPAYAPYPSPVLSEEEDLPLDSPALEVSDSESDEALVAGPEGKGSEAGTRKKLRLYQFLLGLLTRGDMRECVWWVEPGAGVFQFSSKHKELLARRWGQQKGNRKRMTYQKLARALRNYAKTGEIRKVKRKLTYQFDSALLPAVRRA
sequence,measurement,setting,value
TGATAC,binding signal,FLI1,"1.13 fold enrichment (6-mer frequency, TF over GST control)"
same,binding signal,ELK1,"1.17 fold enrichment (6-mer frequency, TF over GST control)"
same,binding signal,GABPA,"1.16 fold enrichment (6-mer frequency, TF over GST control)"
same,binding signal,ERG,"1.13 fold enrichment (6-mer frequency, TF over GST control)"
same,binding signal,ELF1,"1.14 fold enrichment (6-mer frequency, TF over GST control)"
same,binding signal,EHF,"1.11 fold enrichment (6-mer frequency, TF over GST control)"
same,binding signal,SPI1,"1.19 fold enrichment (6-mer frequency, TF over GST control)"
same,binding signal,SPIB,"1.12 fold enrichment (6-mer frequency, TF over GST control)"
same,binding signal,FEV,"1.21 fold enrichment (6-mer frequency, TF over GST control)"
same,binding signal,ETV5,"1.1 fold enrichment (6-mer frequency, TF over GST control)"
same,binding signal,ELF4,"1.13 fold enrichment (6-mer frequency, TF over GST control)"
same,binding signal,ELF3,"1.16 fold enrichment (6-mer frequency, TF over GST control)"
same,binding signal,ETV1,"1.08 fold enrichment (6-mer frequency, TF over GST control)"
same,binding signal,ERF,"1.13 fold enrichment (6-mer frequency, TF over GST control)"
same,binding signal,ETV3L,"1.07 fold enrichment (6-mer frequency, TF over GST control)"
same,binding signal,ETS2,"1.1 fold enrichment (6-mer frequency, TF over GST control)"
same,binding signal,ETV3,"1.1 fold enrichment (6-mer frequency, TF over GST control)"
same,binding signal,ETV6,"1.1 fold enrichment (6-mer frequency, TF over GST control)"
